Pf growth 96h = Primary qHTS for delayed death inhibitors of the malarial parasite plastid, 96 hour incubation; P. falciparum luciferase reporter growth, 96 h; Potency, µM (doses to about 28.7 µM), without a hit: at the top dose activity change, negative = inhibition, usual class: inhibitors; actives 6.9% (n = 320,000); AID 504834, 2011; also: potency is read from the fitted curve at half-maximal effect; % is scaled to controls: 0 for no effect and ±100 for the full control effect
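Compounds incubated with erythrocytes infected by luciferase-expressing P. falciparum (2% hematocrit, 0.05% parasitemia final) for 96 hours, 37 C in 5% CO2. Growth inhibition scored as decreased luciferase luminescence.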
Shiga inhibitor = A qHTS for Small Molecule Inhibitors of Shiga Toxin; Vero cells, Shiga toxin protein synthesis inhibition reporter; inhibition, % at 38.7 µM; actives 9.2% (n = 290,000); in the data active = inhibition mostly above about 28%, no sharp cut-off; inactive = mostly below about 43%; also: 0% is about no effect
Pf growth 48h = Primary qHTS for delayed death inhibitors of the malarial parasite plastid, 48 hour incubation. P. falciparum luciferase growth in erythrocytes, 48 h. Potency, µM (highest dose often 28.7 µM), without a hit: at the highest dose activity change, negative = inhibition, hits mostly inhibitors. AID 504832, 2011. actives 5.9% (n = 310,000); also: potency is read from the fitted curve at half-maximal effect; % is scaled to controls: 0 for no effect and ±100 for the full control effect
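Firefly luciferase activity from engineered P. falciparum reports growth; inhibitors lower the luminescent signal. Cultures contained 2% hematocrit erythrocytes at 0.1% final parasitemia.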
Cycloheximide cs = Cycloheximide Counterscreen for Small Molecule Inhibitors of Shiga Toxin. cell reporter, cycloheximide protein synthesis inhibition counterscreen. max response, %. actives 12% (n = 300,000). AID 2314, 2010; in the data active = max response mostly above about 13%, no sharp cut-off; inactive = mostly below about 14%; also: read at 38.3 µM for the half of the compounds with a filed dose; 0% is about no effect
Numbers without * were called inactive; ! = not active in a repeat; [ ] = dose if it differs, or a comment. In the library only some 21% were active in any assay of this set; here they are far more common. Unless noted, calls follow the shape of the dose curve; as a rule, active = well fitted inhibition curve with a large enough effect; inconclusive = small, poorly fitted or top-dose-only effect, or another doubt; inactive = no such curve, though single readings can be large or run the other way.

What do the screens show for `CC(C)c1cccc(C(C)C)c1NC(=O)COC(=O)[C@H](C)NC(N)=O`?
Pf growth 96h: inconclusive; Shiga inhibitor: -10.7; Pf growth 48h: inconclusive; Cycloheximide cs: -5.1

How did COc1ccccc1OCc1cc(C(=O)N2CCCC(OCc3cccnc3)C2)no1 (stereo not drawn) do in these assays?
Pf growth 96h: 11.7µM*; Shiga inhibitor: 95.5*; Pf growth 48h: 1.6%; Cycloheximide cs: 58.3*

What do the screens show for `COC(=O)c1sc(NC(=O)Cc2cccs2)nc1C`?
Pf growth 96h: inconclusive; Shiga inhibitor: 70.2*; Pf growth 48h: 18.7%; Cycloheximide cs: 33.4*

How did N#Cc1ccc(-c2ccccc2)nc1SCC(=O)c1cc2ccccc2oc1=O do in these assays?
Pf growth 96h: inconclusive; Shiga inhibitor: 31.1; Pf growth 48h: 9.28µM*; Cycloheximide cs: 9.2

Results for CNC(=O)NC(=O)C(C)OC(=O)c1c2c(nc3ccccc13)/C(=C/c1cccs1)CC2 (stereo not drawn) ?
Pf growth 96h: 32.7%; Shiga inhibitor: 23.0*; Pf growth 48h: 35.1%; Cycloheximide cs: 32.4*

Results for CCCc1cc(=O)oc2cc(C)cc(OC(C)C(=O)NCc3cccnc3)c12 (stereo not drawn) ?
Pf growth 96h: 4.65µM*; Shiga inhibitor: -7.8; Pf growth 48h: 8.28µM*; Cycloheximide cs: -5.9

How did COc1ccccc1C(=O)N/N=C(\C)CC(=O)Nc1ccccn1 do in these assays?
Pf growth 96h: inconclusive; Shiga inhibitor: 68.5*; Pf growth 48h: 21.7%; Cycloheximide cs: 26.1*

Results for Cc1nn(-c2ccc(C(=O)OC(C)C)cc2)c(C)c1[N+](=O)[O-] ?
Pf growth 96h: 12.2%; Shiga inhibitor: 61.9*; Pf growth 48h: 104.6%; Cycloheximide cs: 31.5*

What do the screens show for `Cc1cc(CN(C)C(=O)CC2C(=O)NCCN2Cc2ccc(-c3ccccc3)cc2)on1` (stereo not drawn)?
Pf growth 96h: 10.4µM*; Shiga inhibitor: 11.7; Pf growth 48h: -16.6%; Cycloheximide cs: 5.3

Results for CCCN1CCC(=O)N(CCSc2ccc(NC(C)=O)cc2)CC1 ?
Pf growth 96h: 13.7%; Shiga inhibitor: 107.7*!; Pf growth 48h: 141.5%; Cycloheximide cs: 64.4*!

What do the screens show for `COc1ccc(C(=O)Nc2ccccc2[N+](=O)[O-])cc1S(=O)(=O)N1CCOCC1`?
Pf growth 96h: inconclusive; Shiga inhibitor: -8.3; Pf growth 48h: -14.1%; Cycloheximide cs: -0.8

How did CC1(C)C2CCC1(C)C(NC(=O)CCN1CCCCC1)C2 (stereo not drawn) do in these assays?
Pf growth 96h: 0.0928µM*; Shiga inhibitor: -9.9; Pf growth 48h: 4.7%; Cycloheximide cs: 0.6

How did CC(Oc1cccc(Cl)c1)C(=O)Nc1cc(S(=O)(=O)N2CCOCC2)ccc1N1CCCC1 (stereo not drawn) do in these assays?
Pf growth 96h: 0.4%; Pf growth 48h: -22.6%

How did COc1c(O)c(O)c2oc(-c3ccccc3)cc(=O)c2c1OC do in these assays?
Pf growth 96h: inconclusive; Shiga inhibitor: -2.7; Pf growth 48h: inconclusive; Cycloheximide cs: -2.4

How did COc1cc(C(C(=O)NC2CCCC2)N(C(=O)Cc2cccs2)C2CC2)cc(OC)c1OC (stereo not drawn) do in these assays?
Pf growth 96h: -1.8%; Shiga inhibitor: -5.4; Pf growth 48h: inconclusive; Cycloheximide cs: -0.7

What do the screens show for `Cc1ccc(NC(=O)C(C)N2C(=O)c3ccccc3C2=O)cc1C` (stereo not drawn)?
Pf growth 96h: inconclusive; Shiga inhibitor: 12.1; Pf growth 48h: 11.2%; Cycloheximide cs: -1.7

Results for CC(c1ccccc1)C(NC(=O)OCC1c2ccccc2-c2ccccc21)C(=O)O (stereo not drawn) ?
Pf growth 96h: 61.0%; Pf growth 48h: 17.6%

How did O=C(NCCCn1ccnc1)C1c2ccccc2Oc2ccccc21 do in these assays?
Pf growth 96h: 10.4µM*; Shiga inhibitor: -5.4; Pf growth 48h: -24.7%; Cycloheximide cs: -5.2

What do the screens show for `CCN(CC)c1ccc(/C=N/NC(=O)c2nnn(-c3nonc3N)c2C(C)C)c(O)c1`?
Pf growth 96h: 7.38µM*; Shiga inhibitor: -16.6; Pf growth 48h: 3.7µM*; Cycloheximide cs: 3.3

How did Cc1ccc2cc(C#N)c(N3CCN(C(=O)c4ccccc4)CC3)nc2c1 do in these assays?
Pf growth 96h: inconclusive; Shiga inhibitor: -18.7; Pf growth 48h: inconclusive; Cycloheximide cs: -6.0

What do the screens show for `O=C(CSc1nccn1-c1ccccc1)NO`?
Pf growth 96h: 0.928µM*; Shiga inhibitor: -12.0; Pf growth 48h: 2.08µM*; Cycloheximide cs: 14.8

How did C/C(=N\OCC(=O)OCC(=O)NC(=O)c1ccc(OC(F)F)cc1)c1ccc2c(c1)OCO2 do in these assays?
Pf growth 96h: 0.0%; Pf growth 48h: 14.5%

How did COc1ccccc1C1=CC(=O)C[C@H](c2ccc3c(c2)OCO3)C1 do in these assays?
Pf growth 96h: 10.6%; Pf growth 48h: -7.5%

What do the screens show for `CCN(CC(=O)NC1CCS(=O)(=O)C1)S(=O)(=O)c1ccc(Cl)c(C(F)(F)F)c1` (stereo not drawn)?
Pf growth 96h: 1.7%; Pf growth 48h: -0.4%

Bioassay records (PubChem)
